The campaign covered roughly 5,500 compounds. About 2,000 (36%) were called active. Not shown: some 18% with an inconclusive outcome. Rule as the data show it: active = normalized growth mostly below about 0.91 (no sharp cut-off); inconclusive = no clear call, values can overlap the other calls; inactive = mostly above about 0.92. Some of the results follow.
Assay: chemical genetic growth profiling, strain panel (AID 1159580);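 also: tested at 20 µM; growth read once vehicle control cultures reached saturation at 30 °C; 1 = growth at the plate median or of vehicle wells; lower values mean less growth of the strain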
Details: growth OD

Measured: normalized growth

C[CH2][Hg][S]c1ccccc1C(=O)O
active: S. cerevisiae deletion strains, locus YJR075W, strain HOC1, hits give low values 0.0601 | S. cerevisiae deletion strains, locus YKL009W, strain mrt4, hits give low values 0.078 | S. cerevisiae deletion strains, locus YKL068W, hits give low values 0.0532 | S. cerevisiae deletion strains, locus YKL085W, strain MDH1 (second series), hits give low values 0.0507 | S. cerevisiae deletion strains, locus YKL085W, strain MDH1, hits give low values 0.0507 | S. cerevisiae deletion strains, locus YKL160W, strain elf1, hits give low values 0.0622 | S. cerevisiae deletion strains, locus YKL190W, strain CNB1, hits give low values 0.0466 | S. cerevisiae deletion strains, locus YKR001C, strain vps1, hits give low values 0.0606 | S. cerevisiae deletion strains, locus YKR026C, strain gcn3, hits give low values 0.0601 | S. cerevisiae deletion strains, locus YKR091W, strain srl3, hits give low values 0.0575 | S. cerevisiae deletion strains, locus YLL001W, strain dnm1, hits give low values 0.058 | S. cerevisiae deletion strains, locus YLL026W, hits give low values 0.0549 | S. cerevisiae deletion strains, locus YLL041C, strain sdh2, hits give low values 0.0553 | S. cerevisiae deletion strains, locus YLR027C, strain aat2, hits give low values 0.0538 | S. cerevisiae deletion strains, locus YLR039C, strain RIC1, hits give low values 0.0815 | S. cerevisiae deletion strains, locus YLR058C, strain SHM2, hits give low values 0.0473 | S. cerevisiae deletion strains, locus YLR102C, strain apc9, hits give low values 0.0603 | S. cerevisiae deletion strains, locus YLR113W, strain HOG1, hits give low values 0.153 | S. cerevisiae deletion strains, locus YLR221C, strain rsa3, hits give low values 0.0597 | S. cerevisiae deletion strains, locus YLR258W, strain gsy2, hits give low values 0.0592 | S. cerevisiae deletion strains, locus YLR262C, strain YPT6 (second series), hits give low values 0.0742 | S. cerevisiae deletion strains, locus YLR262C, strain YPT6, hits give low values 0.105 | S. cerevisiae deletion strains, locus YLR268W, strain sec22, hits give low values 0.0621 | S. cerevisiae deletion strains, locus YLR320W, strain mms22, hits give low values 0.0814 | S. cerevisiae deletion strains, locus YLR330W, strain CHS5, hits give low values 0.0525 | S. cerevisiae deletion strains, locus YLR342W, strain FKS1 (second series), hits give low values 0.0638 | S. cerevisiae deletion strains, locus YLR342W, strain FKS1, hits give low values 0.0616 | S. cerevisiae deletion strains, locus YLR357W, strain rsc2, hits give low values 0.112 | S. cerevisiae deletion strains, locus YLR370C, strain arc18, hits give low values 0.0588 | S. cerevisiae deletion strains, locus YLR371W, strain rom2, hits give low values 0.0587 | S. cerevisiae deletion strains, locus YLR384C, strain iki3, hits give low values 0.0582 | S. cerevisiae deletion strains, locus YLR418C, strain cdc73, hits give low values 0.0891 | S. cerevisiae deletion strains, locus YML016C, strain PPZ1, hits give low values 0.0465 | S. cerevisiae deletion strains, locus YML032C, strain rad52, hits give low values 0.0656 | S. cerevisiae deletion strains, locus YML120C, strain ndi1, hits give low values 0.0572 | S. cerevisiae deletion strains, locus YML124C, strain tub3, hits give low values 0.0558 | S. cerevisiae deletion strains, locus YMR058W, strain fet3, hits give low values 0.0565 | S. cerevisiae deletion strains, locus YMR078C, strain ctf18, hits give low values 0.0699 | S. cerevisiae deletion strains, locus YMR125W, strain sto1, hits give low values 0.0708 | S. cerevisiae deletion strains, locus YMR129W, hits give low values 0.0561 | S. cerevisiae deletion strains, locus YMR205C, strain PFK2, hits give low values 0.0823 | S. cerevisiae deletion strains, locus YMR223W, strain ubp8, hits give low values 0.0597 | S. cerevisiae deletion strains, locus YMR231W, strain pep5, hits give low values 0.0664 | S. cerevisiae deletion strains, locus YMR263W, strain SAP30, hits give low values 0.0559 | S. cerevisiae deletion strains, locus YMR307W, strain GAS1, hits give low values 0.0969 | S. cerevisiae deletion strains, locus YNL067W, strain RPL9B, hits give low values 0.0481 | S. cerevisiae deletion strains, locus YNL071W, strain lat1, hits give low values 0.0589 | S. cerevisiae deletion strains, locus YNL128W, strain TEP1, hits give low values 0.0596 | S. cerevisiae deletion strains, locus YNL153C, strain GIM3, hits give low values 0.0483 | S. cerevisiae deletion strains, locus YNL183C, strain NPR1, hits give low values 0.004 | S. cerevisiae deletion strains, locus YNL209W, strain ssb2, hits give low values 0.057 | S. cerevisiae deletion strains, locus YNL233W, strain BNI4, hits give low values 0.0515 | S. cerevisiae deletion strains, locus YNL248C, strain rpa49, hits give low values 0.0737 | S. cerevisiae deletion strains, locus YNL250W, strain rad50, hits give low values 0.0619 | S. cerevisiae deletion strains, locus YNL271C, strain bni1, hits give low values 0.0596 | S. cerevisiae deletion strains, locus YNL298W, strain CLA4, hits give low values 0.0571 | S. cerevisiae deletion strains, locus YNL307C, strain MCK1, hits give low values 0.0641 | S. cerevisiae deletion strains, locus YNL322C, strain KRE1 (second series), hits give low values 0.0632 | S. cerevisiae deletion strains, locus YNL322C, strain KRE1, hits give low values 0.0468 | S. cerevisiae deletion strains, locus YNR049C, strain mso1, hits give low values 0.0543 | S. cerevisiae deletion strains, locus YNR052C, strain pop2, hits give low values 0.061 | S. cerevisiae deletion strains, locus YOL006C, strain TOP1, hits give low values 0.0904 | S. cerevisiae deletion strains, locus YOL012C, strain htz1 0.178 | S. cerevisiae deletion strains, locus YOL147C, strain pex11, hits give low values 0.0589 | S. cerevisiae deletion strains, locus YOR001W, strain rrp6, hits give low values 0.0639 | S. cerevisiae deletion strains, locus YOR061W, strain CKA2, hits give low values 0.0446 | S. cerevisiae deletion strains, locus YOR069W, strain VPS5, hits give low values 0.0457 | S. cerevisiae deletion strains, locus YOR070C, strain gyp1, hits give low values 0.0575 | S. cerevisiae deletion strains, locus YOR080W, strain dia2, hits give low values 0.0641 | S. cerevisiae deletion strains, locus YOR083W, strain WHI5, hits give low values 0.0608 | S. cerevisiae deletion strains, locus YOR106W, strain vam3, hits give low values 0.0597 | S. cerevisiae deletion strains, locus YOR136W, strain idh2, hits give low values 0.0686 | S. cerevisiae deletion strains, locus YOR144C, strain elg1, hits give low values 0.0566 | S. cerevisiae deletion strains, locus YOR184W, strain ser1, hits give low values 0.065 | S. cerevisiae deletion strains, locus YOR231W, strain MKK1, hits give low values 0.125 | S. cerevisiae deletion strains, locus YOR265W, strain rbl2, hits give low values 0.0558 | S. cerevisiae deletion strains, locus YOR270C, strain vph1, hits give low values 0.0908 | S. cerevisiae deletion strains, locus YOR290C, strain snf2, hits give low values 0.0723 | S. cerevisiae deletion strains, locus YOR316C, strain cot1, hits give low values 0.0555 | S. cerevisiae deletion strains, locus YPL051W, strain arl3, hits give low values 0.0607 | S. cerevisiae deletion strains, locus YPL055C, strain LGE1, hits give low values 0.0725 | S. cerevisiae deletion strains, locus YPL078C, strain atp4, hits give low values 0.0632 | S. cerevisiae deletion strains, locus YPL106C, strain sse1, hits give low values 0.0983 | S. cerevisiae deletion strains, locus YPL240C, strain hsp82, hits give low values 0.0533 | S. cerevisiae deletion strains, locus YPL241C, strain CIN2, hits give low values 0.0538 | S. cerevisiae deletion strains, locus YPL256C, strain CLN2, hits give low values 0.135 | S. cerevisiae deletion strains, locus YPR119W, strain clb2, hits give low values 0.0599 | S. cerevisiae deletion strains, locus YPR141C, strain kar3, hits give low values 0.0633 | S. cerevisiae deletion strains, locus YPR163C, strain tif3, hits give low values 0.0679 | S. cerevisiae deletion strains, locus YPR167C, strain met16, hits give low values 0.0597 | S. cerevisiae deletion strains, strain wtn01, hits give low values 0.0565 | S. cerevisiae strains, strain wild type, hits give low values 0.0464

Source: PubChem BioAssay AID1159580 (chemical genetic matrix, 2015)
